Assay results from PubChem BioAssay (NCI).
This is part of a sample that, as a whole, favours compounds with a hit. Of some 83,000 tested, about 20% had one in any assay.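 Note: values are percent growth. 100 is the growth of untreated cells, values between 100 and 0 indicate rising inhibition; between -100 and 0 indicates cell death.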 Values without a mark were called inactive. Calls of active or inactive are those of the source. Rule for the calls: active = growth percent below 10; inactive = the rest.

What was measured:
Assay in all cases: NCI-60 one-dose screen, 48 h (100 = growth as untreated, 0 = no growth, -100 = all killed)
Conditions in all cases: 10 µM unless noted
T-47D breast = tested on: T-47D breast
BT-549 breast = tested on: BT-549 breast
MDA-MB-435 melanoma = tested on: MDA-MB-435 melanoma
SW-620 colon = tested on: SW-620 colon
MCF7 breast = tested on: MCF7 breast
HCT-116 colon = tested on: HCT-116 colon
HCC-2998 colon = tested on: HCC-2998 colon
KM12 colon = tested on: KM12 colon

Compound | growth (T-47D breast) | growth (BT-549 breast) | growth (MDA-MB-435 melanoma) | growth (SW-620 colon) | growth (MCF7 breast) | growth (HCT-116 colon) | growth (HCC-2998 colon) | growth (KM12 colon)
CCOP(=O)(OCC)OC[C@]12CCC(C)(C)C[C@H]1C1=CC[C@@H]3[C@@]4(C)C/C(=C\c5cccnc5)[C@H](OP(=O)(OCC)OCC)C(C)(C)[C@@H]4CC[C@@]3(C)[C@]1(C)CC2 | 16.1% | 33.4% | 31.2% | 25.9% | 6.1% (active) | 11.1% | 33.1% | 23.6%
COc1ccc(C2C(C#N)=C(N)Oc3c2sc2ccc(C)cc32)cc1 (stereo not given) | 32.7% | 26.8% | -26.4% (active) | 13.9% | 19.2% | 22.1% | 53.2% | 24.2%
COc1ccc(CN2C(=O)/C(=C/c3nc(CO)cs3)SC2=S)cc1 | 53% | 99.9% | 89.7% | 77.8% | 12% | 75% | 109% | 9.43% (active)
CS(=O)(=O)c1nccc(-c2c(-c3ccc(F)c(OCc4ccc(F)cc4)c3)nc3sccn23)n1 | -18.7% (active) | 69.8% | 97.3% | 88.2% | -6.26% (active) | 90.2% | -63.6% (active) | 41.5%
Cc1cc(NS(=O)(=O)c2ccc(-c3cnc(C4CC4)o3)cc2)ccc1I | 32.5% | 36% | 3.85% (active) | 25.5% | 25.4% | 28.3% | 63.8% | 27.4%
CN1CCN(c2ccc(C(=O)Nc3cccc(-c4cn(-c5ccc(S(N)(=O)=O)cc5)nn4)c3)cc2C(F)(F)F)CC1 | 74.8% | 73.5% | 77.7% | 50.4% | 70.8% | 71.4% | 88.3% | 59.1%
CC1=CC(=O)CC(C)(C)[C@@]1(O)/C=C/C(C)=C\C(=O)O | -22.7% (active) | -22.4% (active) | -70.7% (active) | 0.826% (active) | -14.6% (active) | -34% (active) | -52.1% (active) | 3.82% (active)
COc1cnc2c(c1)C(=O)c1c-2n(CCCNCC2CC2)c(=O)c2cc(F)ccc12 | -21.2% (active) | -0.964% (active) | 10% | -29.6% (active) | -8.09% (active) | -79.7% (active) | -41% (active) | -8.57% (active)
C=C(C)C(=O)O[C@H]1C[C@@]2(C)OC(=CC2=O)[C@H](C)[C@H](O)[C@H]2OC(=O)C(=C)[C@@H]21 | 22.2% | 68.9% | 76.3% | 17.3% | 22.1% | 33.4% | 114% | 84.1%
O=c1c2c(O)cccc2oc2c3c(cc(O)c12)O[C@H]1OC=C[C@@H]31 | 57.4% | 95.2% | 83.3% | 78.1% | 8.3% (active) | 86.6% | 63.8% | 82.4%
Cn1c(SC(C(=O)Nc2ccc(F)cc2)c2ccccc2)nc2ccccc2c1=O (stereo not given) | 96% | 102% | 101% | 105% | 90.9% | 95.3% | 98.3% | 112%
Cc1ccccc1NC1CC(=O)N(c2ccc(Cl)cc2Cl)C1=O (stereo not given) | 105% | 123% | 101% | 96.2% | 94% | 108% | 109% | 105%
O=C1Nc2cc(OC(F)(F)F)ccc2Oc2ccc(-c3ccnc(N4CCNCC4)c3)cc21 | -61.9% (active) | -4.26% (active) | -95.7% (active) | -91.8% (active) | -55.7% (active) | -91.4% (active) | -76.8% (active) | -10.6% (active)
CC(C)C[C@H]1C(=O)O[C@H](C(C)C)C(=O)N(C)[C@@H](C(C)C)C(=O)O[C@H](C(C)C)C(=O)N(C)[C@@H](C(C)C)C(=O)O[C@H](C(C)C)C(=O)N1C | 6.43% (active) | 17.6% | 21.9% | 18.2% | 13.8% | 9.58% (active) | 23.1% | 16.6%
Cc1nc(-c2cc3ccccc3c(N3CCN(C)CC3)n2)cs1 | 84.3% | 97.5% | 99.9% | 98.6% | 92.7% | 93% | 95.3% | 103%
O=C(COc1cccc2cccnc12)Nc1ccc(C(=O)/C=C/c2ccc(Cl)cc2)cc1 | 74.8% | 87.9% | 92.6% | 93.6% | 17.1% | 5.25% (active) | 102% | 86.5%
COc1ccc2c(c1)c(-c1nn3c(=O)cc(-c4ccccc4)nc3s1)cn2C | 16% | 49.8% | -23.8% (active) | 28.1% | 18.9% | 22.7% | 75.2% | 44.7%
C/C=C/[C@@H]1C=C[C@@H]2C[C@H](C)CC[C@H]2[C@]1(C)/C(O)=C1/C(=O)[C@H](CO)N(C)C1=O | 74.7% | 75.2% | 74.8% | 52.5% | 68.3% | 61.4% | 57% | 47.2%
C(=C(\C1=NCCN1)n1cnc2ccccc21)/c1cccc2ccccc12 | 82.4% | 107% | 74% | 102% | 57.3% | 88% | 92.9% | 42.5%
O=C(/C=C1\C=CN(CCCCCCF)c2ccccc21)n1ccc2ccccc21 | 82% | 103% | 108% | 104% | 88.4% | 84.8% | 107% | 100%
COc1cc(/C=N/n2cnc3oc(-c4ccccc4)cc3c2=N)cc(CN2CCN(C)CC2)c1O | 99.4% | 120% | 98.6% | 101% | 89.3% | 80.6% | 108% | 87.2%
O=C(c1cccc(F)c1)n1ccc2cc(NC(=S)Nc3cccnc3)ccc21 | 93.7% | 97.6% | 99% | 93.8% | 85.7% | 105% | 99.7% | 97.9%
COc1cc2c3c(n(CCCN4CCCCC4)c(=O)c2cc1OC)-c1cc2c(cc1C3=O)OCO2 | -64.6% (active) | -59.7% (active) | -81.4% (active) | -92.5% (active) | -75.5% (active) | -71.9% (active) | -86.8% (active) | -85.4% (active)
C=CCn1c(SCC(=O)Nc2cccc(C(=O)/C=C/c3ccc(Br)cc3)c2)nc2ccccc2c1=O | 76% | 45.8% | 86.9% | 76.3% | 26.6% | 8.62% (active) | 93.8% | 81.3%
COc1ccccc1/C=C/C=N/NC1=NC2C(S1)N(C)C(=O)N2c1ccccc1 (stereo not given) | 77.8% | 10% | -20.6% (active) | 17.7% | 13.4% | 3.81% (active) | 19.9% | 7.34% (active)
CCOC(=O)/C(F)=C/C1CC1CCc1cccc(C(F)(F)F)c1 (stereo not given) | 108% | 113% | 103% | 102% | 95% | 110% | 109% | 99.1%
O=c1cc(-c2ccccc2)nc2sc(-c3c[nH]c4ccc(F)cc34)nn12 | 27.2% | 56.7% | 63.7% | 60.9% | 57.9% | 57.2% | 83.4% | 84.2%
COc1cc(OC)c(S(N)(=O)=O)cc1C(=O)/C=C/c1ccccc1 | 13.6% | 16.7% | 9.57% (active) | 3.85% (active) | 10.9% | 11.7% | 22.3% | 3.96% (active)
COc1cc(-c2noc(C[C@@H](NC(=O)OCc3ccccc3)C(C)C)n2)cc(OC)c1OC | 90.2% | 105% | 106% | 98.5% | 87.3% | 101% | 103% | 105%
Cc1ccc(NC(=O)c2ccc(CN3CCN(C)CC3)c(C(F)(F)F)c2)cc1Oc1ccc(-c2[nH]nc3ncnc(N)c23)cc1 | 101% | 105% | 71.5% | 24.3% | 54% | 8.72% (active) | 111% | 17.7%
